# According to PubChem BioAssay:
# Where “and” joins values, the source holds several entries; their conditions need not be identical. Identical values can stand only once. The source holds several records for some structures; these can differ, active in one and inactive in another. Calls of active or inactive are those of the source.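 How the source made its calls, unless noted: active means inhibition at or above 50% relative to wild type and mutant plate controls; inactive means inhibition below 50%.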
# Tests used:
# [1] = inhibitors of TNFa-induced NFkB p65 translocation, primary screen, imaging, HUVEC, MLSMR starter and 10KST1 sets (AID 438;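 active means inhibition above 20% together with a positive visual image hit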;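 further: compound added about 3h40 before a 20 min TNFalpha stimulation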;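 on inhibition: signal is the nuclear over cytoplasmic p65 intensity ratio per well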); conditions: HUVEC TNFa-induced p65 nuclear translocation; cell count: measured here: nuclei count (cytotoxicity indicator), at 2.08 µM; inhibition: at 2 µM, stronger effect = higher value, 0% TNFa-plus-vehicle, 100% no-TNFa wells
# [2] = reduction of polyQ htt aggregates in cells – imaging, exon1htt(103Q)mCFP cells, high-content imaging, primary screen (AID 483;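 active means visual image review flags a hit and inhibition of aggregation exceeds 20%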;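 further: compound exposure lasted 3 days before fixation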;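 on nuclei count: percent of the per-plate median nuclei count of sample wells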); conditions: exon1htt(103Q)mCFP cell line, aggregate imaging, at 2 µM; inhibition of aggregation: stronger effect = higher value; nuclei count: measured here: cell count, toxicity
# [3] = endothelial E-selectin expression blockers – imaging, HUVEC, immunofluorescence, MLSMR starter and 10KST1 sets, primary screen (AID 487;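 active means visually confirmed hit in the image check and inhibition above 20%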;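 on inhibition: signal is fraction of cell area covered by stained E-selectin grains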;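 on nuclei count: 100% = median nuclei count of all wells on the same plate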); conditions: HUVEC TNFalpha-induced E-selectin immunofluorescence imaging, at 2 µM; inhibition: stronger effect = higher value; nuclei count: measured here: cell number, toxicity
# [4] = Primary imaging screen for DUSP6 inhibitors that restore phospho-Erk in transfected HeLa cells, chemical complementation (AID 609;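 active means compounds giving at least 50% inhibition in the cell-based MKP-3 phosphatase rescue imaging test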;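 on inhibition: phospho-Erk level distribution per well compared with pooled transfected vehicle control wells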); conditions: HeLa MKP-3 transfected, phospho-Erk imaging KS statistic, at 10 µM, cells stimulated with TPA for 15 min
# [5] = target: Dual specificity protein phosphatase 6 (Homo sapiens) (UniProt Q16828); assay: as above; conditions: HeLa MKP-3 transfected, phospho-Erk imaging KS statistic; at 10 µM; stronger effect = higher value; cells stimulated with TPA for 15 min
# [6] = target: Voltage-gated potassium channel subunit beta-2 (Rattus norvegicus) (UniProt P62483); assay: inhibitors of rat Kvbeta2 reductase activity – biochemical, NADPH fluorescence, primary screen (AID 622;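 active means fluorescence slope higher than the sample average by over 3 SD, cut at about -0.22 in these data, passing the limit was not always enough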;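 further: slope of raw intensity against log time taken from 70 to 1610 s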); conditions: recombinant KvBeta, 4-cyanobenzaldehyde reduction, at 10 µM, stronger effect = higher value
# [7] = target: Voltage-gated potassium channel subunit beta-2 (Rattus norvegicus) (UniProt P62483); assay: enhancers of rat Kvbeta2 NADPH turnover – biochemical, NADPH fluorescence, primary screen (AID 623;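 active means NADPH fluorescence slope more negative than the mean of all samples by about 3 SD, 99.7% confidence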;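 further: fluorescence intensity change per second fitted from 20 to 320 s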); conditions: Recombinant KvBeta, NADPH fluorescence decrease slope, 10 min; at 10 µM; stronger effect = lower value
# [8] = target: Alpha-2C adrenergic receptor (Homo sapiens) (UniProt P18825); assay: compounds altering alpha2C-coupled GIRK flux – cell-based, HEK293 alpha2C/GIRK1/2, thallium flux, primary screen (AID 624;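 active means fluorescence slope after compound addition differing from the mean of all screened samples at 99.7% confidence, in either direction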;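 further: slope of fluorescence ratio to pre-addition baseline per second over 15 to 24 s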); conditions: thallium flux BTC fluorescence, at 10 µM, actives lie on both sides
# [9] = inhibitors of larval lipid processing in zebrafish, primary screen, whole organism, PED6 fluorescence, gall bladder and intestine (AID 686;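 active means a full or partial loss of lipid-probe fluorescence in the fish gall bladder, intestine or both, judged by eye; inactive means no fluorescence loss, or compound toxic to the fish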;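 further: larvae 5 to 7 days old with five fish per well; signal comes from phospholipase A2 cleavage of quenched PED6 carried via bile; overnight exposure to compound and PED6 before scoring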); conditions: Zebrafish larvae PED6 lipid processing, fluorescence scoring; screened at 20 µM (by protocol)
# [10] = loss of swimming-algae plug formation – whole organism, Chlamydomonas reinhardtii, WT vs cilia-less mutant, absorbance, 96-well, primary screen (AID 463189); conditions: Chlamydomonas reinhardtii gravitaxis, OD600 absorbance, 2 days; at 10 µM; stronger effect = higher value;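 further: 0% = wild type cc124 cells in DMSO and 100% = ciliumless bld1 mutant cells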
# [11] = blockers of RIG-like receptor reporter activation – cell-based, Sendai virus stimulus, luciferase, 10K MLSCN set, TLR/RLR signaling modifier project, primary screen (AID 602276;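 active means inhibition at or above 50% at 10 µM; inactive means inhibition below 50%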;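 further: firefly luciferase from ISG56 promoter only with Renilla not read in this screen; 0% = Sendai virus plus DMSO and 100% = medium plus DMSO without virus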); conditions: HEK293 RL24 IRF3 luciferase reporter, at 10 µM, stronger effect = higher value
# [12] = TLR3 IRF3 reporter activation blockers – cell-based, poly I:C stimulus, luciferase, 10K MLSCN set, primary screen (AID 602277;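 active means inhibition of the reporter signal at or above 50%; inactive means inhibition below 50%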); conditions: HEK293-TLR3 RL24 IRF3 luciferase reporter, at 10 µM, stronger effect = higher value
# [13] = target: Muscarinic acetylcholine receptor M4 (Homo sapiens) (UniProt P08173); assay: M4-linked GIRK flux change, two-sided – cell-based, HEK293 M4/GIRK, thallium flux, BTC-AM, M4 allosteric agonist project, primary screen (AID 625;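 active means fluorescence slope after compound addition differing from the mean of all tested samples at 99.7% confidence, mostly higher but some lower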;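 further: thallium influx through GIRK channels coupled to M4 in HEK293 cells with BTC-AM dye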); conditions: at 10 µM, actives lie on both sides
# [14] = measured here: cell density z-score
# [15] = measured here: nuclear c-Myc green intensity z-score
# [16] = measured here: nuclear pErk red intensity z-score, stronger effect = higher value
# Alpha-2C adrenergic receptor (Homo sapiens), sequence (P18825 whole entry, looked up): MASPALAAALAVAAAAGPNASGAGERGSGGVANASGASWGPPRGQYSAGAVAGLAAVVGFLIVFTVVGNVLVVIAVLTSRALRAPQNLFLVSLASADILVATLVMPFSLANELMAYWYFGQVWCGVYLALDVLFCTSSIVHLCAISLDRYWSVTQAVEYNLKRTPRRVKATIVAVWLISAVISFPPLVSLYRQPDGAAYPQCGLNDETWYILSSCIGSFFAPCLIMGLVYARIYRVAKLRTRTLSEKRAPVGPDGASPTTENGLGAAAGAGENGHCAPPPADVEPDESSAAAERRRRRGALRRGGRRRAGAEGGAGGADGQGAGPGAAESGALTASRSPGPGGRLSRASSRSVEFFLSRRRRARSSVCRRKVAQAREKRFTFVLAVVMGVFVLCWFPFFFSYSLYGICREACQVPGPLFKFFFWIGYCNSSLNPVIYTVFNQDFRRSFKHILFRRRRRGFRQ
# Dual specificity protein phosphatase 6 (Homo sapiens), sequence (Q16828 whole entry, looked up): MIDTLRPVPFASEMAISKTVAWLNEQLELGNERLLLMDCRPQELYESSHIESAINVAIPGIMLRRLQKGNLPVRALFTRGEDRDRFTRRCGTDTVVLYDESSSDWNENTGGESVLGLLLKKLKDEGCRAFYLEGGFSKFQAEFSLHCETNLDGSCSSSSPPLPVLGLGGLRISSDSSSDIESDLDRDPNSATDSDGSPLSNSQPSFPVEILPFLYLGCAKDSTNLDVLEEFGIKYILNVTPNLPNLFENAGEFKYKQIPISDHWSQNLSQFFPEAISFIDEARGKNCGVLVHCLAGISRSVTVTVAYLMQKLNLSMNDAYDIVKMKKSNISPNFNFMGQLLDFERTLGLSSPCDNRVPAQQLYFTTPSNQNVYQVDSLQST
# Voltage-gated potassium channel subunit beta-2 (Rattus norvegicus), sequence (P62483 whole entry, looked up): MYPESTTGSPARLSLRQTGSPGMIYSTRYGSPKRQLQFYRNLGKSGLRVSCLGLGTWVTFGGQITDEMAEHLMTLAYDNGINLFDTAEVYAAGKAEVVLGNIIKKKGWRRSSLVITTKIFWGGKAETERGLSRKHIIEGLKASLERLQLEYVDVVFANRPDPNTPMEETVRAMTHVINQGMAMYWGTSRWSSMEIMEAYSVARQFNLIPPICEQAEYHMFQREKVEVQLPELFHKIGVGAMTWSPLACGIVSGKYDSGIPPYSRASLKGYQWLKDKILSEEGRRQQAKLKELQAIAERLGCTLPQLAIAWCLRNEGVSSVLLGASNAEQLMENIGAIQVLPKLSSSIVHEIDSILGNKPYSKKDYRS
# Muscarinic acetylcholine receptor M4 (Homo sapiens), sequence (P08173 whole entry, looked up): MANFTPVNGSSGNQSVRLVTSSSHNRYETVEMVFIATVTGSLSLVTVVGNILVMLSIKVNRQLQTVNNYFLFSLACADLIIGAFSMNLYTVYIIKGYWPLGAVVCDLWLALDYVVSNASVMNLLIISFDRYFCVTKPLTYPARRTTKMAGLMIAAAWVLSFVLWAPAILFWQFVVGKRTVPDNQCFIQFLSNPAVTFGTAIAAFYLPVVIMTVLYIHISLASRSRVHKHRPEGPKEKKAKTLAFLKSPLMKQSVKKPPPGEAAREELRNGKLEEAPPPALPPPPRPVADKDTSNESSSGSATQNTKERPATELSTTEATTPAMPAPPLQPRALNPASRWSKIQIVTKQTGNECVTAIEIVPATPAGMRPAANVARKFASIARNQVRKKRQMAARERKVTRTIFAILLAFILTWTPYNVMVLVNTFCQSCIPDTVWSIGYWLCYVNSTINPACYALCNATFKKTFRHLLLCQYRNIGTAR
Compound,cell count [1],inhibition [1],inhibition of aggregation [2],nuclei count [2] [%],inhibition [3],nuclei count [3] [%],"z-score [4, 14]","z-score [4, 15]","z-score [4, 16]",inhibition [5],fluorescence slope [6],NADPH fluorescence slope [7],slope [8],outcome [9],inhibition [10],inhibition [11],inhibition [12],fluorescence slope [13]
O=C(C1=C(O)C(=O)N(c2ncccn2)C1c1cccc(Cl)c1)c1ccco1 (configuration not stated),454,-2.1% (inactive),23.5% (inactive),97.7,-61.9% (inactive),138,0.991,-0.348,0.185,-4.7% (inactive),-0.349 (inactive),-2.5e-05 (inactive),0.00586 (inactive),inactive,3.84% (inactive),11% (inactive),1.21% (inactive),
O=C(O)Cc1ccc(-c2ccccc2)cc1,636,-3% (inactive),-7.3% (inactive),105,-30.6% (inactive),123,1.25,0.515,-0.372,19% (inactive),-0.444 (inactive),-4.7e-05 (inactive),0.00497 (inactive),inactive,-15% (inactive),8.68% (inactive),34.8% (inactive),
CN1[C@@H](CC(=O)c2ccccc2)CCC[C@H]1C[C@H](O)c1ccccc1,617,-3.2% (inactive),-2.2% (inactive),96.2,-81.3% (inactive),120,-0.242,-0.85,0.339,21.2% (inactive),-0.436 (inactive),-0.000135 (inactive),0.00528 (inactive),inactive,1.79% (inactive) and -5.55% (inactive),8% (inactive),31.3% (inactive),
CCN(CC)c1ccc2c(C)c(-c3ccc(N)cc3)c(=O)oc2c1,446,-5% (inactive),6.3% (inactive),98.2,25% (inactive),149,0.788,0.208,-0.594,-4.78% (inactive),-0.133 (active),0 (inactive),0.00526 (inactive),inactive,55.8% (active),-44% (inactive),-91% (inactive),
CC1C/C=C/C=C/C=C/C=C/C(O[C@@H]2O[C@H](C)[C@@H](O)[C@H](N)[C@@H]2O)CC2OC(O)(CC(O)CC3OC3/C=C/C(=O)O1)CC(O)C2C(=O)O (some centres not stated),624,-3.2% (inactive),0.7% (inactive),111,-59.4% (inactive),135,-0.528,-0.94,-0.621,11.3% (inactive),-0.469 (inactive),-4.6e-05 (inactive),0.00542 (inactive),inactive,1.43% (inactive),7.33% (inactive),28.4% (inactive),
COc1cccc(-c2nnc3sc(C4CCCCC4)nn23)c1,569,-0.9% (inactive),42.2% (active),66.9,-37.4% (inactive),130,0.451,0.807,-1.36,-13.3% (inactive),-0.418 (inactive),-0.000116 (inactive),0.00489 (inactive),inactive,112% (active),28.7% (inactive),10.1% (inactive),
O=C1NC(c2cccs2)Nc2ccccc21 (configuration not stated),600,-16.1% (inactive),14.1% (inactive),130,-3.3% (inactive),140,-1.25,-1.7,1.79,1.12% (inactive),-0.292 (inactive),-3.3e-05 (inactive),0.00756 (inactive),inactive,15.5% (inactive),-3% (inactive),0.34% (inactive),
Cc1ccc(/C(O)=C2/C(=O)C(=O)N(Cc3ccco3)C2c2cccs2)cc1 (configuration not stated),592,-1.5% (inactive),-9.7% (inactive),111,-40.6% (inactive),136,-0.164,0.546,1.58,-18.6% (inactive),-0.497 (inactive),-6.4e-05 (inactive),0.00587 (inactive),inactive,-4.07% (inactive),-8% (inactive),3.2% (inactive),
CN(C)/C=C1\N=C(c2ccc(Cl)cc2Cl)OC1=O,698,-4.8% (inactive),8.1% (inactive),71.7,-31.3% (inactive),120,-1.76,2.52,-0.794,13.2% (inactive),-0.335 (inactive),-4e-05 (inactive),,inactive,40.7% (inactive),-61.9% (inactive),-177% (inactive),0.00537 (inactive)
CC(=O)OCC(=O)[C@@]1(O)[C@H](C)C[C@H]2[C@@H]3CCC4=CC(=O)C=C[C@]4(C)[C@@]3(F)[C@@H](O)C[C@@]21C,499,-5.8% (inactive),0.4% (inactive),45.5,-54.1% (inactive),112,-0.698,0.622,-0.569,-4.44% (inactive),-0.495 (inactive),-3.4e-05 (inactive),0.00493 (inactive),inactive,26.6% (inactive),14.1% (inactive),31.9% (inactive),
OCCN1CCN(CCCN2c3ccccc3Sc3ccc(C(F)(F)F)cc32)CC1,606,2% (inactive),4.9% (inactive),91.7,-56.8% (inactive),127,0.204,0.276,0.714,-10.4% (inactive),-0.544 (inactive),-5.6e-05 (inactive),0.00393 (inactive),active; no signal in intestine only,-10.6% (inactive) and 145% (active),12.2% (inactive),58.3% (active),
